Only a selection was taken, and hits are over-represented in it overall.
Shiga inhibitor: Shiga toxin inhibition. Vero cells, Shiga toxin protein synthesis inhibition reporter. inhibition, % at 38.7 µM. 290,000 compounds, 9.2% hits; in the data active = inhibition mostly above about 28%, no sharp cut-off; inactive = mostly below about 43%
TbPYK inhibitor: inhibitors of Trypanosoma brucei pyruvate kinase; Q57TT1; TbPYK enzyme, Kinase-Glo Plus ATP luminescence, 45 min; Potency, µM (doses to about 76.8 µM), hits mostly inhibitors; 410,000 compounds, 0.12% hits; AID 624173; also: nearly all actives have a fitted effect of over 50% in size
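Luminescence from Kinase-Glo Plus, added after a 45-minute room-temperature reaction, served as the end-point read-out. The enzyme and substrate were preincubated with compound before ADP (130 uM final) initiated turnover. Concentration-effect curves came from normalized qHTS data.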
Sm TGR block: blocks Schistosoma mansoni thioredoxin glutathione reductase; purified TGR, DTNB reduction, TNB absorbance 405 nm; AID 485364; 360,000 compounds, 3% hits; Potency, µM (top dose mostly 114 µM), usual class: inhibitors; Q962Y6; also: nearly all actives have a fitted effect of over 60% in size
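Kinetic colorimetric format: TGR-catalysed, NADPH-driven DTNB reduction monitored via TNB absorbance. Enzyme dispensed at 20 nM; compound exposure 15 min at room temperature before reaction start.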
Giardia FBPA inh: Giardia lamblia aldolase inhibition. AID 2451. Potency, µM (top dose mostly 59.6 µM), hits mostly inhibitors. 290,000 compounds, 0.71% hits. purified Giardia FBPA; also: nearly all actives have a fitted effect of over 55% in size
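40 nM FBPA preincubated 10 min at RT with compound (up to 57.5 uM final), then substrate plus GAPDH/TPI/NAD/arsenate coupling and diaphorase/resazurin added. Fluorescence read after 20 min at RT, 525/598 nm.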
LmPK inhibitor: blocks Leishmania mexicana pyruvate kinase activity | Q27686 | purified LmPK, Kinase-Glo ATP luminescence, 1 h | Potency, µM (titrated, usually from 57.5 µM), actives largely listed as inhibitors | 290,000 compounds, 0.37% hits
Target sequence (Q27686 whole entry, looked up): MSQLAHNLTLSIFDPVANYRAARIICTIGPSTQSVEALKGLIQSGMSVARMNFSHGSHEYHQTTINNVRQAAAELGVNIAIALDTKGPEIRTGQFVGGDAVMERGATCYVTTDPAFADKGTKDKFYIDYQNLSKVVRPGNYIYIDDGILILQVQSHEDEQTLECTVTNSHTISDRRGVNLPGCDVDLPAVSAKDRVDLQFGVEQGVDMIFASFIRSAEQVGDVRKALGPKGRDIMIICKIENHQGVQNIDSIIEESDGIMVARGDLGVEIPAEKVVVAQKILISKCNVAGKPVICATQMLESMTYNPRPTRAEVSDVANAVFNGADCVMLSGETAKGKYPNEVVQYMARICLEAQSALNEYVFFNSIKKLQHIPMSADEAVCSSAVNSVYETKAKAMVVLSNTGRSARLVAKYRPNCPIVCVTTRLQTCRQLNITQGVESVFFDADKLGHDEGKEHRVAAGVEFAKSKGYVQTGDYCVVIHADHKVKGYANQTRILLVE
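ATP generated from ADP (0.1 mM) and PEP (0.5 mM) by 0.1 nM LmPK over 1 h at room temperature (pH 7.2 imidazole buffer) was detected by coupled luciferase luminescence. Values were normalized to uninhibited and no-enzyme wells.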
CHX counter: counter-screen hit for Shiga toxin inhibitors, cycloheximide. 300,000 compounds, 12% hits. max response, %. cell reporter, cycloheximide protein synthesis inhibition counterscreen; in the data active = max response mostly above about 13%, no sharp cut-off; inactive = mostly below about 14%; also: read at 38.3 µM for the half of the compounds with a filed dose
Of the large screens only hits and unclear results are named; the others gave an inactive call. Unless noted, calls follow the shape of the dose curve; as a rule, active = well fitted curve in the direction sought with a large enough effect; inconclusive = small, poorly fitted or top-dose-only effect, or another doubt; inactive = no such curve, though single readings can be large; an effect the other way counts as inactive or inconclusive.

Cc1cccc(N2CCN(C(=O)CCC(=O)N3CCOc4ccc(Cl)cc43)CC2C)c1 (stereo not given)	none
Cc1cc(C(=O)CSc2ccc(Cl)cc2)cc(C)c1OC(=S)N(C)C	Shiga inhibitor 90, CHX counter 36
O=S(=O)(NCC1CCN(Cc2ccccc2)CC1)c1ccccc1C(F)(F)F	none
Cc1ccc(S(=O)(=O)C(CNS(=O)(=O)c2cc(F)ccc2F)c2cccs2)cc1 (stereo not given)	Sm TGR block inconclusive (no result: Shiga inhibitor, Giardia FBPA inh, LmPK inhibitor, CHX counter)
CCOC(=O)c1c(C)oc2nc(C)nc(N(C)Cc3ccccc3)c12	none (no result: Shiga inhibitor, Giardia FBPA inh, LmPK inhibitor, CHX counter)
O=C(c1ccc2c(c1)OCCO2)N(Cc1cccnc1)c1nc2c(F)cccc2s1	none (no result: Shiga inhibitor, Giardia FBPA inh, LmPK inhibitor, CHX counter)
CCOCCCN1C(=O)CN(C2CCCCCC2)C(=O)C1c1ccc(OC(C)C)c(OC)c1 (stereo not given)	none (no result: Shiga inhibitor, Giardia FBPA inh, LmPK inhibitor, CHX counter)
Cc1ccc2nc3sc(C(=O)NCc4ccco4)c(N)c3cc2c1	Shiga inhibitor 68, CHX counter 23
NC(=O)Cc1ccc(Nc2nnc(-c3ccccc3)c3ccccc23)cc1	CHX counter 10
Cc1ccc2nc(-c3ccc(NS(=O)(=O)c4ccc(F)c(F)c4)cc3)sc2c1	Shiga inhibitor 96, CHX counter 64
C/C(=C\C(=O)c1ccc(Cl)cc1)Nc1ccc(N2CCOCC2)cc1	none
COc1ccccc1NC(=O)c1ccc2[nH]c(C)c(C)c2c1	Shiga inhibitor 127.6, CHX counter 39.5
Nc1ccn([C@@H]2O[C@H](CO)[C@@H](O)C2(F)F)c(=O)n1	none (no result: Shiga inhibitor, Sm TGR block, Giardia FBPA inh, LmPK inhibitor, CHX counter)
CCCn1c(-c2ccc(F)cc2)nc2c(NC3CC4CCC(C3)N4C)nc(C)nc21 (stereo not given)	none (no result: Shiga inhibitor, TbPYK inhibitor, Sm TGR block, LmPK inhibitor, CHX counter)
CC(C)(C)OC(=O)N1CCC(c2c(C(=O)N3CCN(c4ccc(Cl)cc4)CC3)cnn2-c2ccc(F)cc2F)CC1	none (no result: Shiga inhibitor, Giardia FBPA inh, LmPK inhibitor, CHX counter)
O=C(COc1ccc(F)cc1)N1CCCc2ccccc21	none
CCc1ccc(NC(=O)CN2C(=O)C(c3ccc(F)cc3)=NC2(C)C)cc1	none (no result: Shiga inhibitor, Giardia FBPA inh, LmPK inhibitor, CHX counter)
Cc1ccc2c(=O)cc(C(=O)Nc3c(C(=O)c4ccccc4)oc4ccccc34)oc2c1C	none (no result: Shiga inhibitor, Giardia FBPA inh, LmPK inhibitor, CHX counter)
CCN1CCN(Cc2c(O)ccc3c2O/C(=C\c2ccc(C)cc2)C3=O)CC1	Sm TGR block inconclusive
FC(F)C(F)(F)C(F)(F)C(F)(F)c1cc(-c2ccccc2)n[nH]1	CHX counter 22
CCCn1c(SCC(=O)N2CCCCC2)nnc1C(C)C	Shiga inhibitor 43, CHX counter 15
CCN1CCN(Cc2c(O)ccc3c2O/C(=C\c2ccccc2)C3=O)CC1	Sm TGR block 45µM
O=C(Nc1cccc(Cl)c1)c1ccncc1	none
Cc1ccc(/C=C2\C(=O)NC(=O)N(CCc3ccc(F)cc3)C2=O)s1	Sm TGR block inconclusive
CCSc1nnc2ccc(-c3ccc(C)cc3)nn12	CHX counter 26.0
CCc1nc(SCC(=O)c2ccc3c(c2)OCCO3)c2ccccc2n1	none
COc1ccc(NC(=O)CNS(=O)(=O)c2ccccc2)cc1Cl	CHX counter 14
Cc1ccc(NC(=O)c2c(Cl)nc3ccccn23)cc1	Shiga inhibitor 113.8, CHX counter 36.6
CC(C)(C)C(=O)NC(=S)Nc1sc2c(c1C(N)=O)CCC2	CHX counter 22
N#Cc1ccc(-c2cccnc2)nc1SCC(=O)c1ccccc1	Shiga inhibitor 82, CHX counter 37
CCCCOC(=O)c1ccc(NC(=O)Cn2nnc3sc4c(c3c2=O)CCCC4)cc1	none (no result: Shiga inhibitor, Giardia FBPA inh, LmPK inhibitor, CHX counter)
O=C(CSc1ccccn1)NCc1ccc2c(c1)OCO2	CHX counter 12
N#C/C(=C/c1ccc(N2CCCC2)c([N+](=O)[O-])c1)c1nc2ccccc2[nH]1	Shiga inhibitor 65, CHX counter 42 (no result: TbPYK inhibitor)
S=C(Nc1ccc2nccnc2c1)N1CCOCC1	Shiga inhibitor 48.2, Giardia FBPA inh 14.1µM, CHX counter 36.9
COc1ccc(Cc2nnc(NC(=O)Nc3ccc(C)cc3)s2)cc1OC	Shiga inhibitor 43, CHX counter 15
C=CCn1c(SCC(=O)Nc2cccc(S(N)(=O)=O)c2)nc2sc(C)c(C)c2c1=O	none (no result: Shiga inhibitor, Sm TGR block, Giardia FBPA inh, LmPK inhibitor, CHX counter)
CCCCN1CC(=O)N2[C@H](c3ccc(OC)cc3)[C@@H]3C(=O)N(CC)C(=O)[C@@H]3[C@]2(C)C1=O	none
C/C(=N\Nc1ccccc1)c1c(O)[nH]c(=O)[nH]c1=O	none
CCOC(=O)C1CCN(c2nc3ccccc3nc2C(C#N)C(=O)NCCc2ccccc2)CC1 (stereo not given)	Giardia FBPA inh inconclusive, CHX counter 49 (no result: TbPYK inhibitor)
COc1cc(C(C)=O)ccc1OCc1cc(C(=O)N(C)CCC2CCCCO2)no1 (stereo not given)	Shiga inhibitor 101, CHX counter 53

High-throughput results as filed in PubChem BioAssay.
